This is part of a sample that, as a whole, favours compounds with a hit. Of some 83,000 tested, about 20% had one in any assay.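 Compound tested at a single concentration for 48 hours in 96-well plates; a percent growth value below 10 was scored as active.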 A number with no mark means an inactive call. Calls of active or inactive are those of the source.
Assays:
Test in all cases: NCI-60 one-dose screen, 48 h (100 = growth as untreated, 0 = no growth, -100 = all killed)
Settings in all cases: 10 µM unless noted
NCI-H23 lung = test system: NCI-H23 lung
NCI-H226 lung = test system: NCI-H226 lung
NCI-H322M lung = test system: NCI-H322M lung
HOP-62 NSCLC = test system: HOP-62 NSCLC
NCI-H460 lung = test system: NCI-H460 lung
HOP-92 NSCLC = test system: HOP-92 NSCLC
NCI-H522 lung = test system: NCI-H522 lung
A549/ATCC NSCLC = test system: A549/ATCC NSCLC
786-0 renal = test system: 786-0 renal
COLO 205 colon = test system: COLO 205 colon
DU-145 prostate = test system: DU-145 prostate
K-562 leukemia = test system: K-562 leukemia
MALME-3M melanoma = test system: MALME-3M melanoma
MDA-MB-231 breast = test system: MDA-MB-231 breast
RXF 393 renal = test system: RXF 393 renal
SF-268 CNS = test system: SF-268 CNS
SF-295 CNS = test system: SF-295 CNS
SF-539 CNS = test system: SF-539 CNS
UACC-257 melanoma = test system: UACC-257 melanoma
M14 melanoma = test system: M14 melanoma

| SMILES | growth (NCI-H23 lung) [%] | growth (NCI-H226 lung) [%] | growth (NCI-H322M lung) [%] | growth (HOP-62 NSCLC) | growth (NCI-H460 lung) | growth (HOP-92 NSCLC) | growth (NCI-H522 lung) | growth (A549/ATCC NSCLC) | growth (786-0 renal) | growth (COLO 205 colon) | growth (DU-145 prostate) [%] | growth (K-562 leukemia) | growth (MALME-3M melanoma) | growth (MDA-MB-231 breast) [%] | growth (RXF 393 renal) | growth (SF-268 CNS) [%] | growth (SF-295 CNS) | growth (SF-539 CNS) | growth (UACC-257 melanoma) [%] | growth (M14 melanoma) |
| --- | --- | --- | --- | --- | --- | --- | --- | --- | --- | --- | --- | --- | --- | --- | --- | --- | --- | --- | --- | --- |
| CC(=O)/C(=C/c1ccc([N+](=O)[O-])cc1)C(=O)c1ccccc1 | 88.1 | 81.5 | 100 | 79.8% | 107% | 70.1% | 52% | 83.6% | 92.5% | 90% | 92.6 | 31.3% | 89.1% | 91.4 | 74.2% | 76.1 | 93.3% | 102% | 76.3 | 79.8% |
| O=C(/C=C/c1ccc(Oc2ccc(Br)cc2)cc1)c1ccc(Br)cc1 | 95.3 | 103 | 95.3 | 99.9% | 105% | 91.6% | 91.1% | 94.4% | 101% | 113% | 102 | 91.8% | 98% | 101 | 100% | 101 | 100% | 102% | 98.1 | 93.5% |
| CCc1ccc(CCC(=O)Nc2ncc(Cc3ccccc3)s2)o1 | 37.6 | 64.3 | 54.7 | 23% | 7.58% (active) | 87.8% | -2.33% (active) | 32% | 41.6% | 12.3% | 26.7 | 11.8% | 65.2% | 52.5 | 2.15% (active) | 61.1 | 15.1% | -10.1% (active) | 58.9 | 10.5% |
| COc1cccc(-c2cc(-c3cccc(Cl)c3)c(C#N)c(=O)[nH]2)c1 | 86.7 | 91.4 | 89.5 | 68.5% | 78.5% | 51.7% | 62.2% | 70.9% | 88.8% | 111% | 88 | 31.3% | 69.8% | 96.1 | 75% | 79.1 | 74.2% | 74.5% | 85.5 | 58.3% |
| N#Cc1cccc(C2C3=C(COC3=O)N(CCO)c3cc4c(cc32)OCO4)c1 (stereo not given) | 44 | 74.9 | 49.3 | 32.2% | 14.8% | 42.4% | 17% | 39.5% | 24.9% | 8.4% (active) | 37.3 | 9.87% (active) | 49.6% | 59.4 | 41.5% | 40.3 | 4.98% (active) | 8.85% (active) | 55.3 | 14.5% |
| COc1ccc(C(=O)/C=C/c2ccc(N3CCCCC3)cc2)cc1OC | 92.5 | 72.7 | 91.5 | 98.3% | 97.9% | 69.9% | 84.4% | 90% | 103% | 100% | 95.4 | 76% | 104% | 91.8 | 107% | 95.3 | 95.2% | 98.2% | 82.8 | 89.4% |
| COc1ccc(/C=C/C(c2cc(OC)c(OC)c(OC)c2)n2cncn2)cc1 (stereo not given) | 67 | 76 | 61.2 | 41.8% | 22.1% | 40.3% | 28.4% | 35.5% | 39.6% | 30.7% | 61.2 | 17.7% | 61.3% | 50.1 | 46.5% | 57.1 | 22.5% | 56.5% | 46.4 | 17.9% |
| COc1ccc(/C=C(/c2ccccc2)[N+](=O)[O-])c(OC)c1 | 21.1 | 59.9 | 46.1 | 4.17% (active) | 2.72% (active) | -25.4% (active) | -13.2% (active) | 7.88% (active) | -66.1% (active) | -26.9% (active) | 38.6 | 6.07% (active) | -27% (active) | 12.1 | -67.8% (active) | 14.3 | 9.19% (active) | -48.5% (active) | 10.4 | 5.14% (active) |

Source: PubChem BioAssay (NCI)
